PubChem BioAssay AID1259422 (The Scripps Research Institute Molecular Screening Center, 2018)
About 9,300 (1.5%) of roughly 640,000 compounds were called active. Cut-off read from the data, not from the text of the source: active = inhibition above about 32%; inactive = the rest. The sample as a whole holds a higher share of actives than the screen did.

experiment: TEAD-YAP interaction inhibition, primary screen, TEAD-YAP interaction inhibitor project, luminescence, HEK-TIYL cells (AID 1259422); settings: TEAD-Gal4/YAP UAS-luciferase luminescence, at 9.12 µM, active compounds read high;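 note: 0% = median of test compound wells and 100% = reference inhibitor wells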

Row | SMILES | inhibition
1 | CNC(=O)c1cc(F)ccc1Nc1cc(Nc2ccc3[nH]ncc3c2)ncc1C(F)(F)F | 27.2% (inactive)
2 | COc1ccc(/C=N/N=C2/NC(=O)CS2)c(OC)c1 | -13.7% (inactive)
3 | Cc1cccc(NC(c2ccc3c(c2)OCO3)c2ccc3ccc(C)nc3c2O)n1 (stereo not given) | 15.8% (inactive)
4 | COc1cccc(-c2ccccc2NC(=O)C2CCN(Cc3ccccn3)CC2)c1 | 10.6% (inactive)
5 | CCOc1ccc(C(=O)NCC(=O)OCC#N)cc1 | 0.54% (inactive)
6 | CC(C)[C@@H](CO)Nc1ccc2ncc(-c3ccc(O)cc3)n2n1 | -7.09% (inactive)
7 | CCC(=O)N(Cc1ccco1)Cc1cc2cc3c(cc2[nH]c1=O)OCCO3 | -9.49% (inactive)
8 | Oc1ccc(CCNc2nc(NCCN3CCOCC3)nc3c2ncn3-c2ccsc2)cc1 | 34.3% (active)
9 | CC(C)CCNS(=O)(=O)c1ccc2[nH]c3nc4nc(-c5ccc(Br)cc5)cn4nc3c2c1 | 6.91% (inactive)
10 | c1ccc(Cc2nn3c(Cn4cnc5ccccc54)nnc3s2)cc1 | 6.31% (inactive)
11 | CC(C)(C)C(=O)Nc1ccc(-c2csc(N)n2)cc1 | -22.9% (inactive)
12 | COc1ccc(CCNc2ncnc3nc(-c4ccc(C(N)=O)cc4)[nH]c23)cc1 | -4.01% (inactive)
13 | Nc1nonc1-c1nc2ccccc2n1CC(=O)Nc1cccc(F)c1 | 40.7% (active)
14 | O=C(N/N=C/c1cc(Br)ccc1O)c1ccc(=O)[nH]n1 | 14.8% (inactive)
15 | CCC(CO)Nc1ccc2ncc(-c3ccc(N4CCOCC4)cc3)n2n1 (stereo not given) | -1.73% (inactive)
16 | CC1CN(CCC(=O)N2CCCN(C3Cc4ccccc4C3)CC2)Cc2ccccc2O1 (stereo not given) | -10.5% (inactive)
17 | FC(F)(F)c1cccc(N2CCN(CCN3CCOCC3)CC2)c1 | -6.06% (inactive)
18 | CC(C)(C)c1ccc(C(=O)Nc2ccc(N3CCOCC3)c(Cl)c2)cc1 | 0.56% (inactive)
19 | Cc1cc(C(=O)N/N=C/c2ccc(Br)c([N+](=O)[O-])c2)n[nH]1 | 6.76% (inactive)
20 | Cc1ccc(-c2ncn(-c3ccc(Nc4nccc(-c5cc(C#N)cc(N6CCCC(O)C6)c5)n4)cc3)n2)cn1 (stereo not given) | -6.62% (inactive)
21 | CCc1ccc(-c2nc3cc(NC(=O)c4ccc(Cl)cc4)ccc3o2)cc1 | 7.97% (inactive)
22 | CCCCNC(=O)C(=O)NCCC1CCCCN1S(=O)(=O)c1ccc(C)cc1 (stereo not given) | 50.6% (active)
23 | COC(=O)C(C)n1cnc2sc(-c3ccccc3)cc2c1=O (stereo not given) | -25.2% (inactive)

Row | SMILES | inhibition
24 | O=C(O)C(CCC(=O)N1CCOCC1)N1C(=O)c2ccccc2C1=O (stereo not given) | -9.92% (inactive)
25 | COc1ccc(S(=O)(=O)/N=C2/C=C(Nc3ccc(O)cc3)C(=O)c3ccccc32)cc1 | 99.3% (active)
26 | O=C(c1ccc(Nc2nccc(-c3ccc4c(=O)[nH]c(C5CC5)nc4c3)n2)cc1)N1CCCC1 | -6.26% (inactive)
27 | CCOC(=O)C1=CN(C(C)C)C=C(C(=O)OCC)C1c1cccc([N+](=O)[O-])c1 | 4.81% (inactive)
28 | CC(C)n1cnc2c(NC3CCN(Cc4ccccc4)CC3)nc(NC3CCN(Cc4ccccc4)CC3)nc21 | 23.1% (inactive)
29 | O=C(CSc1nc2ccc(Br)cc2c2nc3ccccc3n12)NCc1ccccc1 | 0.74% (inactive)
30 | CCOC(=O)N1CCc2c(sc(NC(=O)CCSc3ccccc3)c2C#N)C1 | 44.1% (active)
31 | Cc1ccc(C2C=C(c3ccc(C(C)C)cc3)Nc3nnnn32)cc1 (stereo not given) | -3.93% (inactive)
32 | COc1cccc(C(=O)NC(=S)Nc2ccc(Br)c(C)n2)c1 | -5.25% (inactive)
33 | CC(=O)Oc1ccc(/C=C2\N=C(c3ccccc3F)OC2=O)cc1 | -4.17% (inactive)
34 | c1ccc(-n2cnc(-c3ccnc(Nc4ccc(N5CCOCC5)cc4)c3)n2)cc1 | -7.29% (inactive)
35 | COc1cccc(NC(=S)NC(=O)CC(C)C)c1 | -50% (inactive)
36 | CCOC(=O)c1ccc2nc(C34CC5CC(CC(C5)C3)C4)ccc2c1 | 46.2% (active)
37 | COc1ccc(Nc2nc(C)nc3sc(C)cc23)c(OC)c1 | 46% (active)
38 | CCc1ccc(NC(=O)CSC2=C(C#N)C(c3ccco3)C(C(=O)Nc3ccc(Cl)cc3)=C(C)N2)cc1 (stereo not given) | 26.3% (inactive)
39 | CCOC(=O)c1cnc2c(C)c(C)ccc2c1NCCCN(C)C | 81.7% (active)
40 | O=C(CN1CCN(Cc2nc(-c3ccco3)cs2)CC1)NCc1ccc2c(c1)OCO2 | -0.64% (inactive)
41 | CC(C)CCNC(=O)C1CC(=O)N(C2CCCCC2)C1 (stereo not given) | 1.78% (inactive)
42 | O=C(CSc1nnc2ncccn12)N1CCCc2ccccc21 | -3.81% (inactive)
43 | CC(=O)Nc1cccc(-c2csc(C)n2)c1 | -2.27% (inactive)
44 | CC(C)(C)NC(=O)c1cccc(S(=O)(=O)N2CCN(c3ccc(F)cc3)CC2)c1 | 3.68% (inactive)
45 | Cc1ccc(-c2nc(CSCC(=O)NC3CCN(Cc4ccccc4)CC3)c(C)o2)cc1 | 33.9% (active)
